Data as given in PubChem BioAssay AID602293 (National Center for Advancing Translational Sciences (NCATS), 2012).
The campaign covered roughly 1,300 compounds. About 30 (2%) were called active. Roughly 10% stayed inconclusive and do not appear here. Calls follow the shape of the dose curve; as a rule, active = well fitted inhibition curve with a large enough effect; inconclusive = small, poorly fitted or top-dose-only effect; inactive = flat fitted curve, though single readings scatter. Only a selection was taken, and actives are over-represented in it overall.

assay: qHTS for antagonists of the Thyroid Stimulation Hormone Receptor: Hit Validation in HTRF Activity in a Luteinizing Hormone Receptor Cell Line; conditions: LHR-expressing cell line, cAMP HTRF, antagonist mode; series mostly up to 58 µM; activity change, negative = inhibition: at the top concentration
Outline: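 Counter-screen on LH receptor–transfected HEK 293 cells: 30 min compound exposure at room temperature in medium containing 100 uM RO 20-1724 phosphodiesterase inhibitor. Cellular cAMP read by competitive HTRF after lysis with d2-cAMP and anti-cAMP antibody (330 nm excitation; 615/660 nm emission).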
% is scaled to controls: 0 for no effect and ±100 for the full control effect.

Activity change, negative = inhibition, inactive:
Cc1ccc(-c2cc(C(=O)Nc3ccncc3)c3ccccc3n2)cc1 -2.05%
O=C1S/C(=C\c2ccc(O)c([N+](=O)[O-])c2)C(=O)N1c1ccccc1Cl 0.191%
COc1ccc(NS(=O)(=O)c2cc(-c3cnc(C4CC4)o3)ccc2C)cc1 -3.75%
CCOC(=O)c1sc(NC(=O)c2cc(-c3ccccc3)nc3ccccc23)c(C#N)c1C -1.11%
CC(C)c1ccc(/C=C/C(=O)NCCC2=CCCCC2)cc1 1.16%
Cc1cccc(CSCCNC(=O)c2ccc(N(C)S(=O)(=O)c3ccccc3)cc2)c1 -1.47%
O=[N+]([O-])c1ccc(COc2cccc(CNc3ccc(F)cc3)c2)cc1 2.34%
Cc1ccccc1NC1c2ccccc2C(=O)N1Cc1ccco1 (stereo not given) 0.697%
CC1CCN(S(=O)(=O)c2cccc(C(=O)N3CCN(c4ccc(F)cc4)CC3)c2)CC1 -1.37%
CCCCOc1ncnc2c1[nH]c1ccccc12 -2.8%
CSc1nsc(NC(=O)OCc2ccc(Cl)cc2)n1 -0.863%
O=S(=O)(c1ccc(SCc2ccc(Cl)cc2)nc1)N1CCCC1 -7.02%
CC1CCc2nc(NC(=O)CSc3nc4ccccc4o3)sc2C1 (stereo not given) -3.41%
CC(=O)Oc1c(I)cc(I)cc1C(=O)Nc1ccc(Cl)cc1 -3.87%
CC(C)C[C@H](N)c1nnc(S(=O)(=O)Cc2ccc(F)cc2)o1 -0.792%
CCOC(=O)Cc1csc(NC(=O)COc2ccc(N(C)S(=O)(=O)c3cccs3)cc2)n1 -4.36%
COC(=O)Cn1c(=NC(=O)CSC(C)=O)sc2ccccc21 -1.47%
Cn1c2c(c(=O)[nH]c1=O)C(c1ccc(O)cc1)C1=C(N2)c2ccccc2C1=O (stereo not given) -0.454%
CCOc1cc(C(=S)N2CCOCC2)ccc1OC(=O)c1ccccc1 -1.14%
Cc1c(N=Nc2c(-c3ccc([N+](=O)[O-])cc3)[nH]n(C(N)=S)c2=O)cccc1[N+](=O)[O-] 2.29%
Cc1cccc2c1NC(=O)C2(c1ccc(O)cc1)c1ccc(O)cc1 -2.97%
Cc1ccc(NS(=O)(=O)c2cc(C(=O)Nc3cccc([N+](=O)[O-])c3)ccc2C)cc1 -4.12%
CC(C)Cn1c(-c2csc3c2CCCC3)n[nH]c1=S 2.71%
CCCCNC(=O)c1sc(=S)n2c1[nH]c(=O)c1ccccc12 -0.118%
O=C(CN1C(=O)NC2(CCCCCC2)C1=O)N1CCC(Cc2ccccc2)CC1 -0.781%
